Experiment in all cases: DAPPL (digital affinity profiling via proximity ligation, sequencing); 10 mM Tris-HCl pH 7.5, 50 mM NaCl, 1 mM DTT, 4% glycerol, room temperature, 30 min; GST-TFs on glutathione beads, 16-mer random dsDNA library, 0.1% formaldehyde crosslink after washing; high values mean tight binding
Test [1] addresses T1, FLI1 (Homo sapiens, UniProt Q01543 1-452).
T1 sequence: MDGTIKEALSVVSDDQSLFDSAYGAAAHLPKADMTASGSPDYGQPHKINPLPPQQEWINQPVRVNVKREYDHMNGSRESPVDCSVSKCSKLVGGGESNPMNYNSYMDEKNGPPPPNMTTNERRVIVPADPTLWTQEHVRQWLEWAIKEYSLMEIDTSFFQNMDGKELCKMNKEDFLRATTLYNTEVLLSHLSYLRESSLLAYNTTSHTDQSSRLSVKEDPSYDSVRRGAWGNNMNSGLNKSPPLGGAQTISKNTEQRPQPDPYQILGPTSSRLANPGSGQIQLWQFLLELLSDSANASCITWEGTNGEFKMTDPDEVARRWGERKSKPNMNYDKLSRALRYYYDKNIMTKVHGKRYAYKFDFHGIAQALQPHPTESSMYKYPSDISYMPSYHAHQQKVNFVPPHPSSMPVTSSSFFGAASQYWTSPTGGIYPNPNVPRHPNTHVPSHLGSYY
The following applies: protein: recombinant; tags: N-terminal GST; dsDNA, one strand shown. The method in brief:
(§1)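 Human transcription factors were made in yeast as GST fusions, captured on glutathione beads and barcoded with DNA. With a tag-only sample included, the pool was incubated with 200 nmole of a random double-stranded 16-mer DNA library in Tris/NaCl/DTT/glycerol buffer at room temperature for 30 min, then crosslinked with 0.1% formaldehyde after washing, ligated by proximity, amplified and sequenced. For binding signal, each hexamer's read frequency for a factor is divided by its frequency for the tag-only sample.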

Test [2] concerns the target T2, ELK1 (Homo sapiens, UniProt P19419 1-428).
T2 sequence: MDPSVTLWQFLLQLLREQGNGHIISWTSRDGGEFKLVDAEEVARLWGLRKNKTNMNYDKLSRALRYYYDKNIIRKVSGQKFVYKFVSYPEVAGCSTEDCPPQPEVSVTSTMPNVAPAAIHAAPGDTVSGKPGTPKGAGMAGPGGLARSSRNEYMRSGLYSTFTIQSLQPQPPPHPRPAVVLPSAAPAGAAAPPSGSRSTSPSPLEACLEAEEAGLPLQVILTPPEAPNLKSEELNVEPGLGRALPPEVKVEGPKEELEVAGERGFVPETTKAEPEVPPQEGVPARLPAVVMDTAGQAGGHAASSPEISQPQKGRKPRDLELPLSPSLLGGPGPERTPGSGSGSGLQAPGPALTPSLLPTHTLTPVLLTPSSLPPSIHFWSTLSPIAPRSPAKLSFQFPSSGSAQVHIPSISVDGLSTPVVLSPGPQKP
The following applies: protein: recombinant; tags: N-terminal GST; dsDNA, one strand shown. In short, it runs like this:
as §1

The target of test [3] is T3, GABPA (Homo sapiens, UniProt Q06546 1-454).
T3 sequence: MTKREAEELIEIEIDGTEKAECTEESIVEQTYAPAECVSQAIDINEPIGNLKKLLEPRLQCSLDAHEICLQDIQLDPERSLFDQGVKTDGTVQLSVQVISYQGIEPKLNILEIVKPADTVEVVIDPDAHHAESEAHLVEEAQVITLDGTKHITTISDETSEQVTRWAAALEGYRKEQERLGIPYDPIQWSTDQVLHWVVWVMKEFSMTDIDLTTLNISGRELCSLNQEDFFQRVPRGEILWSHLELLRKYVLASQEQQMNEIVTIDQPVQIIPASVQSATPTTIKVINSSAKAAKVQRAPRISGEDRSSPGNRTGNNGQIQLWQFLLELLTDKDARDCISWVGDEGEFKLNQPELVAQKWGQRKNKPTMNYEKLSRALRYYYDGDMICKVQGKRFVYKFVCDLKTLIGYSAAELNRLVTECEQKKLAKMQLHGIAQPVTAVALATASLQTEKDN
To be noted: protein: recombinant; tags: N-terminal GST; dsDNA, one strand shown. The method in brief: as §1

In test [4] the target is T4, ERG (Homo sapiens, UniProt P11308 1-479).
T4 sequence: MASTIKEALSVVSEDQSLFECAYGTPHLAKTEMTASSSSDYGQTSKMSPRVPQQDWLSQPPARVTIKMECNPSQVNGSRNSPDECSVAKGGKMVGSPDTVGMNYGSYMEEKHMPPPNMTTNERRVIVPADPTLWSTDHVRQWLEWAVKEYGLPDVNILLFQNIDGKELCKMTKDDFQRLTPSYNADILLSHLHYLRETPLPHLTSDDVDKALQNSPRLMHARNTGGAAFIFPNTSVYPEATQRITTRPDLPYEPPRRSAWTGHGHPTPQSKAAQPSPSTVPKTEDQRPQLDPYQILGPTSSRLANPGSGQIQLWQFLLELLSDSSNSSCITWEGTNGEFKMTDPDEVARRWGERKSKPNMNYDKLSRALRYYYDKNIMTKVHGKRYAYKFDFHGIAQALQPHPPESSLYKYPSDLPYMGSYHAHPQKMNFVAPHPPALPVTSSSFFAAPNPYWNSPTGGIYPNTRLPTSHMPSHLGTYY
To be noted: protein: recombinant; tags: N-terminal GST; dsDNA, one strand shown. In short, it runs like this: as §1

Test [5] has as its target ELF1 (Homo sapiens, UniProt P32519 1-619). The following applies: protein: recombinant; tags: N-terminal GST; dsDNA, one strand shown. In short, it runs like this: as §1
Test [6] has as its target T5, EHF (Homo sapiens, UniProt Q9NZC4 1-300).
T5 sequence: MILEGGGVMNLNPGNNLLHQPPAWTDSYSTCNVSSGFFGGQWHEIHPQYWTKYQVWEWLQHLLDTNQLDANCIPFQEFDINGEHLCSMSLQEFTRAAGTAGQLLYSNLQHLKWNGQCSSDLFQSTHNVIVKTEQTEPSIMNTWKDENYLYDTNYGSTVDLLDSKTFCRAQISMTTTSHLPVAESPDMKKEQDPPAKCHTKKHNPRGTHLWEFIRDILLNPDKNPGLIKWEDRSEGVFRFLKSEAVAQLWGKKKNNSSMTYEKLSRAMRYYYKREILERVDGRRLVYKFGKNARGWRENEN
To be noted: protein: recombinant; tags: N-terminal GST; dsDNA, one strand shown. In short, it runs like this:
as §1

Test [7] addresses SPI1 (Homo sapiens, UniProt P17947 1-270). To be noted: protein: recombinant; tags: N-terminal GST; dsDNA, one strand shown. In short, it runs like this: as §1
The target in test [8] is SPIB (Homo sapiens, UniProt Q01892 1-262). To be noted: protein: recombinant; tags: N-terminal GST; dsDNA, one strand shown. The method in brief: as §1
The target in test [9] is T6, ELK3 (Homo sapiens, UniProt P41970 1-407).
T6 sequence: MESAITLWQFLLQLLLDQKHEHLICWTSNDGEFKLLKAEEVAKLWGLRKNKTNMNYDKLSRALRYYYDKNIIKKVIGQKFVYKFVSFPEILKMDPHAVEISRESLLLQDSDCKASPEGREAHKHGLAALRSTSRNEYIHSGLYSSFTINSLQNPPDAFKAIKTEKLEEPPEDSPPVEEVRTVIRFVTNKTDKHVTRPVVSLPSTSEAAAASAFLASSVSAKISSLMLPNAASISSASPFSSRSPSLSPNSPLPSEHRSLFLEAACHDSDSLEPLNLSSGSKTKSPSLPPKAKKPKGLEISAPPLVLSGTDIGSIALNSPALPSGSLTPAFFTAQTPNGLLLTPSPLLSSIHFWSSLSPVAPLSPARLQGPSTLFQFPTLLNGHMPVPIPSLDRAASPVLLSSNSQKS
To be noted: protein: recombinant; tags: N-terminal GST; dsDNA, one strand shown. In short, it runs like this: as §1

The target in test [10] is T7, FEV (Homo sapiens, UniProt Q99581 1-238).
T7 sequence: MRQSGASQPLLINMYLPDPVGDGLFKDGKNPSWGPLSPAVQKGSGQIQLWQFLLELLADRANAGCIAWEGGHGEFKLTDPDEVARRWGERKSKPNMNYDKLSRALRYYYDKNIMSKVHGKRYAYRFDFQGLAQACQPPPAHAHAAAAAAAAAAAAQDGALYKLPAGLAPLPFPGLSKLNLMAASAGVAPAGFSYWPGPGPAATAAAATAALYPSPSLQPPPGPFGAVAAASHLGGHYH
The following applies: protein: recombinant; tags: N-terminal GST; dsDNA, one strand shown. The method in brief: as §1

In test [11] the target is ETV5 (Homo sapiens, UniProt P41161 1-510). To be noted: protein: recombinant; tags: N-terminal GST; dsDNA, one strand shown. In short, it runs like this:
as §1

Test [12] has as its target HSF1 (Homo sapiens, UniProt Q00613 1-529). The following applies: protein: recombinant; tags: N-terminal GST; chain copies: 3; dsDNA, one strand shown. In short, it runs like this:
as §1

Test [13] has as its target T8, SPIC (Homo sapiens, UniProt Q8N5J4 1-248).
T8 sequence: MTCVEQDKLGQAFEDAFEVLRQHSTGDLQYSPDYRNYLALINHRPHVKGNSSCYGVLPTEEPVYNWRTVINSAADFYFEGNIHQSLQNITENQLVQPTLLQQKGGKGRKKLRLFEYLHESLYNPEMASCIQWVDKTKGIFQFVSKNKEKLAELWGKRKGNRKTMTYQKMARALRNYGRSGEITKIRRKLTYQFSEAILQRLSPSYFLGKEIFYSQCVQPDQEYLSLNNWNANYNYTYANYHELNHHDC
The following applies: protein: recombinant; tags: N-terminal GST; dsDNA, one strand shown. The method in brief: as §1

In test [14] the target is ELF4 (Homo sapiens, UniProt Q99607 1-663). To be noted: protein: recombinant; tags: N-terminal GST; dsDNA, one strand shown. In short, it runs like this: as §1
For test [15], the target named is T9, ELK4 (Homo sapiens, UniProt P28324-2 1-405).
T9 sequence: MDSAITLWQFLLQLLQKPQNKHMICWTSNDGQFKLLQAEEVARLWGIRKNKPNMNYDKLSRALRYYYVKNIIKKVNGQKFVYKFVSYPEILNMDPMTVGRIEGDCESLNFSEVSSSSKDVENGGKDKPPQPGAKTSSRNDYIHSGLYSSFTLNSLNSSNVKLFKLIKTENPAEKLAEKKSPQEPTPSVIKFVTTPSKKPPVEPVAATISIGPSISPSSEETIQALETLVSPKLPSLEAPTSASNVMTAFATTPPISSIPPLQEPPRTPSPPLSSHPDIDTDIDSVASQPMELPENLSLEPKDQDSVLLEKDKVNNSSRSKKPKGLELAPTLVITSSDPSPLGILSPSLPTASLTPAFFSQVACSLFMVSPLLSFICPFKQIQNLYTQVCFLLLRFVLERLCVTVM
The following applies: protein: recombinant; tags: N-terminal GST; dsDNA, one strand shown. In short, it runs like this: as §1

The target of test [16] is T10, ETV2 (Homo sapiens, UniProt O00321 1-342).
T10 sequence: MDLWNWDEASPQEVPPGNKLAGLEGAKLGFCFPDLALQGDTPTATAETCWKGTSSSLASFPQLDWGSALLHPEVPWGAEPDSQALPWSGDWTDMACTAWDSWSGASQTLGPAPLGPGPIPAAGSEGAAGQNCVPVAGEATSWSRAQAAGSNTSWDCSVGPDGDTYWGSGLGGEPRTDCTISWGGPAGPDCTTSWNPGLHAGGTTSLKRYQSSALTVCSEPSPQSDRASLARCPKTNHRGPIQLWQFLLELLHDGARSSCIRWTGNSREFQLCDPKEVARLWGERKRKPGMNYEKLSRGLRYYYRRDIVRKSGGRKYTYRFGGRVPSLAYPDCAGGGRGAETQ
To be noted: protein: recombinant; tags: N-terminal GST; dsDNA, one strand shown. In short, it runs like this:
as §1

The target of test [17] is T11, ELF3 (Homo sapiens, UniProt P78545 1-371).
T11 sequence: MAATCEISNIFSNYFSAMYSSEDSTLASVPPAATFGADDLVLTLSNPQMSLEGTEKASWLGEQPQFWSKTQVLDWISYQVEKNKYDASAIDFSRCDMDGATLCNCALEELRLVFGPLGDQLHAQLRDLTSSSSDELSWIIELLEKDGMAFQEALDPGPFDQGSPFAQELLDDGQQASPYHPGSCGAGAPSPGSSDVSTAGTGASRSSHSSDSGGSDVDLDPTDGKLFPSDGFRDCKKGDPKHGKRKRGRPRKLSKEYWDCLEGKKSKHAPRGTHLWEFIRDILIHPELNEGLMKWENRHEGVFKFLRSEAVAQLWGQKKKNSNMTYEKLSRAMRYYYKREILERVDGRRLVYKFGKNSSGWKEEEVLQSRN
To be noted: protein: recombinant; tags: N-terminal GST; dsDNA, one strand shown. In short, it runs like this: as §1

For test [18], the target named is ETV1 (Homo sapiens, UniProt P50549 1-477). The following applies: protein: recombinant; tags: N-terminal GST; dsDNA, one strand shown. In short, it runs like this: as §1
ETV1, sequence (P50549 whole entry): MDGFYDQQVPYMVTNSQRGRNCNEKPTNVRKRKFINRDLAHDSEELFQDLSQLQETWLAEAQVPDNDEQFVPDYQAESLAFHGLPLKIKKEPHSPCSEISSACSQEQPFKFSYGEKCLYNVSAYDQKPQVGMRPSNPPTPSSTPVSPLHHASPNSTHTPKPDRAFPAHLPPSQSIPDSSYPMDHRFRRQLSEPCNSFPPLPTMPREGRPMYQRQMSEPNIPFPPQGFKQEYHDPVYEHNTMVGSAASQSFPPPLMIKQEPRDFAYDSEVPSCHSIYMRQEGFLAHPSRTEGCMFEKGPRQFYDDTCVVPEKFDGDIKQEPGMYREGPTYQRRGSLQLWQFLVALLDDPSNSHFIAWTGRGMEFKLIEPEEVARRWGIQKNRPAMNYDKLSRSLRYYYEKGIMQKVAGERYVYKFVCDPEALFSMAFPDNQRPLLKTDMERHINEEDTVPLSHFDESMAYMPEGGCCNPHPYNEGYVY

HSF1, sequence (Q00613 whole entry): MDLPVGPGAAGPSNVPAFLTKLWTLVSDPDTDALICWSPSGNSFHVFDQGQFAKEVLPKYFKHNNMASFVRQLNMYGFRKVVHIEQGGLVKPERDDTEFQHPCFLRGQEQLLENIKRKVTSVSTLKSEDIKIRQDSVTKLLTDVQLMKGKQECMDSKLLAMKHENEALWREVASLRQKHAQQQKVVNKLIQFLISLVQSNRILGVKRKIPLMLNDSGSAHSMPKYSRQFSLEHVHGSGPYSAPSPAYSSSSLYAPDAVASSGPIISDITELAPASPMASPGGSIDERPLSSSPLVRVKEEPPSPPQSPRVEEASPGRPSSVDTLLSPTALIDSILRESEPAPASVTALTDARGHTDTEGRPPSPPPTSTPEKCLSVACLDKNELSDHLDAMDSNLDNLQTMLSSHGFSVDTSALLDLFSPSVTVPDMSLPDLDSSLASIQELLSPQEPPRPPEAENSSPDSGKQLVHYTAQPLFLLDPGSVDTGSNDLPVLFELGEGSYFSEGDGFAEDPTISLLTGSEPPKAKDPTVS
ETV5, sequence (P41161 whole entry): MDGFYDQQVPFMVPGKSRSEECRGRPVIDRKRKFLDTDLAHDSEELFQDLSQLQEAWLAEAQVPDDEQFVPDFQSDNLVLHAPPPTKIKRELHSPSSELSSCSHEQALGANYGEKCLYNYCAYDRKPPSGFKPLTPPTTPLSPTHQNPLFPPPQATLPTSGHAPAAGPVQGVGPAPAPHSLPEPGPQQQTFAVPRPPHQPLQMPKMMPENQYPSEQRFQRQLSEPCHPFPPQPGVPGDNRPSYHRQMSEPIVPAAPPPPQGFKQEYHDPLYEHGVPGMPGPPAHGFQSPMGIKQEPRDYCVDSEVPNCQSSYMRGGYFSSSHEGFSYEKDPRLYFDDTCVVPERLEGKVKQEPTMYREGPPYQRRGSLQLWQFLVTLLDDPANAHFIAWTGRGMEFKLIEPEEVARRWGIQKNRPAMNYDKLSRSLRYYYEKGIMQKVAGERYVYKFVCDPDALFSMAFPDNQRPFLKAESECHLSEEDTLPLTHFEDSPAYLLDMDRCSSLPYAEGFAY
ELF1, sequence (P32519 whole entry): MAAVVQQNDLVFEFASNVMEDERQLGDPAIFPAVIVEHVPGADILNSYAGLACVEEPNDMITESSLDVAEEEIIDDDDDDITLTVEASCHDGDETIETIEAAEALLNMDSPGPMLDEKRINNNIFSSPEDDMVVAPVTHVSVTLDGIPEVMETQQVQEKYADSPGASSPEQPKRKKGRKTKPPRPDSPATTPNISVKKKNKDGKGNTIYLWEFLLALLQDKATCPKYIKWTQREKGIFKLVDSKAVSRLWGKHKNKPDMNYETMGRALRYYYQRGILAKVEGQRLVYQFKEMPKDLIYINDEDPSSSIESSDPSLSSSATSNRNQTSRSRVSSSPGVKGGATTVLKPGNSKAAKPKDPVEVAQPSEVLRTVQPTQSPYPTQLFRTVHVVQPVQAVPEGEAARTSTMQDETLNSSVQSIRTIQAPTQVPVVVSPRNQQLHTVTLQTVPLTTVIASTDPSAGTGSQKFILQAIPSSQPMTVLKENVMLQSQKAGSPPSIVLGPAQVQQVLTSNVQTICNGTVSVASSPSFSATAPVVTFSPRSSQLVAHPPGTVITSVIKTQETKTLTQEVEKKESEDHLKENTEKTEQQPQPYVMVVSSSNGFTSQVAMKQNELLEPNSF
SPIB, sequence (Q01892 whole entry): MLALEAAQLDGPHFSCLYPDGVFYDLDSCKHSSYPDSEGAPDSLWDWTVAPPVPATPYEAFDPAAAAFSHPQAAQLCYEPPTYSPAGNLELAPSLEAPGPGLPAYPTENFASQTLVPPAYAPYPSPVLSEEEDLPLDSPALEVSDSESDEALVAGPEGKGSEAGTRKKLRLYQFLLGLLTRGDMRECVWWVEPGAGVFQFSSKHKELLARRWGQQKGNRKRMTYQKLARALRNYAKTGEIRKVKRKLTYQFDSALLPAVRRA
ELF4, sequence (Q99607 whole entry): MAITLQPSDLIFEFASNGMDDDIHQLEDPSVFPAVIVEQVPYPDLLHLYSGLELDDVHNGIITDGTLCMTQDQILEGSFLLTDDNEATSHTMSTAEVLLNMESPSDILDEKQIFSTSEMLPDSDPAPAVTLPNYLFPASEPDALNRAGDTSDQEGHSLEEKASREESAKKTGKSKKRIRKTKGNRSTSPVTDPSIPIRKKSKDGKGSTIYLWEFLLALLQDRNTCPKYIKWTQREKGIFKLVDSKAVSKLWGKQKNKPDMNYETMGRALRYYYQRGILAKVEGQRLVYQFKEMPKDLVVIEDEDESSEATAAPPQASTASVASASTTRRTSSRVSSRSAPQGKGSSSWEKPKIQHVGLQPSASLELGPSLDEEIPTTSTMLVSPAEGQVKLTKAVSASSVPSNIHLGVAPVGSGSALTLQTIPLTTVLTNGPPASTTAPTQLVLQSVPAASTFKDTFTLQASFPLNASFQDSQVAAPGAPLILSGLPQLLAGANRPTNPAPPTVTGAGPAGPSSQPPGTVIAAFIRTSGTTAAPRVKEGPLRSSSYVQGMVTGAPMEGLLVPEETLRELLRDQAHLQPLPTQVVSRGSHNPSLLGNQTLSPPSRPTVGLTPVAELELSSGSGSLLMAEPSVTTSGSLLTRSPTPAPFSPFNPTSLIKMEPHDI

Consider TGGTTC, for which the binding signal was 1.45 fold enrichment (6-mer frequency, TF over GST control) in test [1]; 1.33 fold enrichment (6-mer frequency, TF over GST control) in [2]; 1.35 fold enrichment (6-mer frequency, TF over GST control) in [3]; 1.29 fold enrichment (6-mer frequency, TF over GST control) in test [4]; 1.28 fold enrichment (6-mer frequency, TF over GST control) in test [5]; 1.31 fold enrichment (6-mer frequency, TF over GST control) in test [6]. Further, the binding signal was 1.32 fold enrichment (6-mer frequency, TF over GST control) in test [7]; 1.37 fold enrichment (6-mer frequency, TF over GST control) in [8]; 1.32 fold enrichment (6-mer frequency, TF over GST control) in test [9]; 1.35 fold enrichment (6-mer frequency, TF over GST control) in test [10]; 1.44 fold enrichment (6-mer frequency, TF over GST control) in test [11]; 1.27 fold enrichment (6-mer frequency, TF over GST control) in [12]. Moreover, the binding signal was 1.51 fold enrichment (6-mer frequency, TF over GST control) in test [13]; 1.33 fold enrichment (6-mer frequency, TF over GST control) in test [14]; 1.36 fold enrichment (6-mer frequency, TF over GST control) in test [15]; 1.33 fold enrichment (6-mer frequency, TF over GST control) in test [16]; 1.57 fold enrichment (6-mer frequency, TF over GST control) in [17]; 1.38 fold enrichment (6-mer frequency, TF over GST control) in [18].

The values are drawn from paper PMC7862700, “An all-to-all approach to the identification of sequence-specific readers for epigenetic DNA modifications on cytosine”.
